In experiment [1] the test system is Wnt5a (protein binding on small-molecule microarray). Kind of experiment: small molecules binding Wnt5a protein – biophysical, small-molecule microarray, 635/667 nm fluorescence, primary screen (AID 1142).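 Further: fluorescence read at 667 nm with signal to noise per printed feature.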 The note with it: 635 nm fluorescence, higher = more signal.
Experiment [2] is described as follows: ATP-based viability of Huh7 replicon cells – cell-based, CellTiter-Glo luminescence, basal, 48 h, cytotoxicity control for HCV replication inhibitor project, primary screen (AID 1143).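 Further: Huh7 hepatoma cells carrying a hepatitis C replication reporter with no stimulus; test concentration not given here.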 The following applies: higher = more signal, called active from +8 up or from −8 down.
The nature of experiment [3]: Pseudomonas biofilm growth suppression – PAO1 strain, BacTiter-Glo luminescence, LB-PBS, primary screen (AID 1144). The note with it: P. aeruginosa PAO1 biofilm, 12 h, higher = more signal.
A short description of experiment [4]: basal CRE-LacZ reporter activity in PC12 – cell-based, unstimulated, primary screen (AID 1145). The following applies: no forskolin, luminescence, 4.5 h, higher = more signal, called active from +8 up or from −8 down.
Experiment [5] can be described thus: forskolin-driven CRE-LacZ activity in PC12 – cell-based, CRE-LacZ reporter, forskolin-stimulated, primary screen (AID 1146).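 Further: PC12 cells with 6xCRE LacZ reporter stimulated by forskolin 10 µM; beta-galactosidase reporter signal reflecting CREB driven transcription.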 The note with it: luminescence, 4.5 h, higher = more signal, called active from +8 up or from −8 down.
For experiment [6], the target named is Streptavidin (Streptomyces avidinii) (UniProt P22629). Kind of experiment: compounds binding control protein streptavidin – biophysical, small-molecule microarray, 635/667 nm fluorescence, artefact control for SMM compound annotation, primary screen (AID 1147).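 Further: signal reflects streptavidin binding to arrayed compounds as a control protein.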 The following applies: higher = more signal.
Sequence of Streptavidin (Streptomyces avidinii) (P22629 whole entry, looked up): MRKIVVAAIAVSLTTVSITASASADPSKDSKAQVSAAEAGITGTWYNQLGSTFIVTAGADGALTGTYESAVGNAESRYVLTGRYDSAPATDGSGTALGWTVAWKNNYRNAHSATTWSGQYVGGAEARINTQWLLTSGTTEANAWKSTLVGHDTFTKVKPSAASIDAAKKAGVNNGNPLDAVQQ
The nature of experiment [7]: probe aInhba binding on compound microarray – biochemical, small-molecule microarray, 635/667 nm fluorescence, primary screen (AID 1148).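 Further: score merges 667nm spot fluorescence with signal-to-noise for antibody binding to printed compounds.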 The note with it: higher = more signal.
Experiment [8] concerns the target Torsin-1A (Homo sapiens) (UniProt O14656). Kind of experiment: TOR1A wild-type binding on microarray – cell lysate, small-molecule microarray, lysate, 635/667 nm, primary screen (AID 1149). The following applies: COS7 hTOR1A-WT lysate, 635 nm fluorescence, higher = more signal.
Experiment [9] shares this target. As to the kind of experiment: torsin A mutant lysate binding on microarrays – cell lysate, small-molecule microarray, COS7 lysate, 635/667 nm fluorescence, primary screen (AID 1150).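 Further: score pools 667 nm emission and signal to noise measuring lysate protein binding.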 The note with it: COS7 hTOR1A mutant lysate, 635 nm fluorescence, higher = more signal.
The subject of experiment [10] is Sonic hedgehog protein (Shh). Kind of experiment: Sonic hedgehog microarray binding compounds – biochemical, small-molecule microarray, 635/667 nm fluorescence, primary screen (AID 1151).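 Further: Shh protein binding to compounds spotted on small-molecule microarray slides; score combines spot fluorescence intensity with signal-to-noise across triplicate slides.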 The following applies: 635 nm fluorescence, higher = more signal.
A short description of experiment [11]: optical density shifts of acrAB sulA E. coli – strain DRC41, OD650, 48 h, E. coli filamentation inducer project, primary screen (AID 1152).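 Further: E. coli MC1000 strain DRC41 lacking acrAB efflux pump and sulA.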 The note with it: higher = more signal, called active from +8 up or from −8 down.
A short description of experiment [12]: probe aLefty1 binding on compound microarray – biochemical, small-molecule microarray, 635/667 nm fluorescence, primary screen (AID 1153).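 Further: score merges spot fluorescence with signal-to-noise ratio from the scanned slide images.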 The note with it: higher = more signal.
Experiment [13] in a line: plasmodial surface anion channel blockers, osmotic lysis – cell-based, P. falciparum Indochina, OD700, 1 h, primary screen (AID 1154). The note with it: P. falciparum Indochina infected RBC osmotic lysis, higher = more signal, called active from +8 up or from −8 down.
Experiment [14] is described as follows: plasmodial surface anion channel blockers, osmotic lysis – cell-based, P. falciparum Indochina, OD700, 2 h, primary screen (AID 1155).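 Further: lysis reports solute entry through the parasite surface anion channel PSAC.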 The following applies: P. falciparum Indochina infected erythrocytes, higher = more signal, called active from +8 up or from −8 down.
Experiment [15] in a line: changes in parasitized red cell lysis, either direction – P. falciparum Indochina, OD700, 3 h, PSAC antagonist project, primary screen (AID 1156). The following applies: P. falciparum-infected erythrocytes, osmotic lysis, higher = more signal, called active from +8 up or from −8 down.
Experiment [16] can be described thus: plasmodial surface anion channel blockers, osmotic lysis – cell-based, P. falciparum Indochina, OD700, 18 h, primary screen (AID 1157). The note with it: P. falciparum Indochina infected erythrocytes, osmotic lysis OD700, 18 h; higher = more signal, called active from +8 up or from −8 down.
Experiment [17] in a line: S6 kinase pathway phospho-S6 level changes – cell-based, A549, cytoblot, luminescence, serum-stimulated, primary screen (AID 1158).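 Further: serum-stimulated A549 lung adenocarcinoma cells; signal is phosphorylated S6 detected by cytoblot immunostaining with HRP secondary.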 The following applies: 5 h, higher = more signal.
In experiment [18] the target is NADPH oxidase 2 (Homo sapiens) (UniProt P04839). Kind of experiment: compounds shifting NOX2 Amplex Red fluorescence – cell-based, HEK293-NOX2, PMA-stimulated, NOX inhibitor project, primary screen (AID 1159). Further: test concentration not given here. The following applies: 45 min, higher = more signal, called active from +8 up or from −8 down.
Sequence of NADPH oxidase 2 (Homo sapiens) (P04839 whole entry, looked up): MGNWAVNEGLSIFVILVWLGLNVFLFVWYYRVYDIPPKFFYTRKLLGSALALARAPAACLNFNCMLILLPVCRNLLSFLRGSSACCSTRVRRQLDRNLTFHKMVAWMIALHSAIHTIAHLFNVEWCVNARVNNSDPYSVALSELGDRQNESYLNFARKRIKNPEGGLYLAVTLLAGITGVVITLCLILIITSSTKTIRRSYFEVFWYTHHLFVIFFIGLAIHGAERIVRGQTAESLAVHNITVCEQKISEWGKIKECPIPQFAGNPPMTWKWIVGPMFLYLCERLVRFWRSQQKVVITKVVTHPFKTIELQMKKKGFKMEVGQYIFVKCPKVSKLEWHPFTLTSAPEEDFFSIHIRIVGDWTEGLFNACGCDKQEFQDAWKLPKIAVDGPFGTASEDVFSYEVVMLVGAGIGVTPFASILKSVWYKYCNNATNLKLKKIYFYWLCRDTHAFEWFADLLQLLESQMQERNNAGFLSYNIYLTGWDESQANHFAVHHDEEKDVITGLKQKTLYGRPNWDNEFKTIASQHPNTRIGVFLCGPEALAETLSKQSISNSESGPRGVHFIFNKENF
Experiment [19] concerns the target NADPH oxidase 4 (Homo sapiens) (UniProt Q9NPH5). Kind of experiment: compounds shifting NOX4 Amplex Red fluorescence – cell-based, HEK293-NOX4, tetracycline-induced, NOX inhibitor project, primary screen (AID 1160). The note with it: HEK293-NOX4, Amplex Red H2O2 fluorescence, 45 min; higher = more signal, called active from +8 up or from −8 down.
For experiment [20], the target named is NADPH oxidase 5 (Homo sapiens) (UniProt Q96PH1). Kind of experiment: compounds shifting NOX5 Amplex Red fluorescence – cell-based, HEK293-NOX5, NOX inhibitor project, primary screen (AID 1161). The following applies: HEK293-NOX5, ionomycin, 45 min, higher = more signal.
Sequence of NADPH oxidase 5 (Homo sapiens) (Q96PH1 whole entry, looked up): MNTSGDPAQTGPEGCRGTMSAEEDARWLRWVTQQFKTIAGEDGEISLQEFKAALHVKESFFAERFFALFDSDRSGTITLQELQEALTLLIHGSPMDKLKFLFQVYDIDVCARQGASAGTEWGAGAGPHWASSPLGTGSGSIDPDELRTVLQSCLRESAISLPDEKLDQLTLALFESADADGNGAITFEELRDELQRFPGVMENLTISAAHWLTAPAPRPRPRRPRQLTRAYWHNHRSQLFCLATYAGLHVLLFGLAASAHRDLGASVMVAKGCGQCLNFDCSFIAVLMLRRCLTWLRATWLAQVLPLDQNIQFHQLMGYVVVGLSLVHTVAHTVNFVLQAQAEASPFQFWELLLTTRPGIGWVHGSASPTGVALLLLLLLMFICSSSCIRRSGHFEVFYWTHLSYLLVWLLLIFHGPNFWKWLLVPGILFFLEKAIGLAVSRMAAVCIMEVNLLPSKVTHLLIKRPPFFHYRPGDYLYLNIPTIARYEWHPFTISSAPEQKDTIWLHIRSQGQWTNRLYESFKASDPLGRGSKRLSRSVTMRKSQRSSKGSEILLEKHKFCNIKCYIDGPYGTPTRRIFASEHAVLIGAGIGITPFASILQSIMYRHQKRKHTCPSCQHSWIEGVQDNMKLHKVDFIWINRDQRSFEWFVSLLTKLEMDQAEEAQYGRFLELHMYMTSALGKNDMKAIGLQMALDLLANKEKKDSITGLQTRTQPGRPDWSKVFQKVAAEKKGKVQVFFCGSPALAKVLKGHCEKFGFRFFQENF

Activity calls are given as the source filed them. Unless noted, how the calls were made is not given here.

Sequence of Torsin-1A (Homo sapiens) (O14656 whole entry, looked up): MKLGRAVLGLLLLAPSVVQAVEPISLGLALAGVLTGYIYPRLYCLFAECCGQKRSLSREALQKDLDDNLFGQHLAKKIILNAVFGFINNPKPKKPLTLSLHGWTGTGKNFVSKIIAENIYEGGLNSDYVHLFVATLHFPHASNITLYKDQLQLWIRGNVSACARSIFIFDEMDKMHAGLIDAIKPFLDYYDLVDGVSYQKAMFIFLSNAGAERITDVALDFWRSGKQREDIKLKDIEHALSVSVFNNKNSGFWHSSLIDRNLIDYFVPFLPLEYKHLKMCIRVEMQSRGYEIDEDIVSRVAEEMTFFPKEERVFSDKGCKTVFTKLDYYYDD
Sequence of NADPH oxidase 4 (Homo sapiens) (Q9NPH5 whole entry, looked up): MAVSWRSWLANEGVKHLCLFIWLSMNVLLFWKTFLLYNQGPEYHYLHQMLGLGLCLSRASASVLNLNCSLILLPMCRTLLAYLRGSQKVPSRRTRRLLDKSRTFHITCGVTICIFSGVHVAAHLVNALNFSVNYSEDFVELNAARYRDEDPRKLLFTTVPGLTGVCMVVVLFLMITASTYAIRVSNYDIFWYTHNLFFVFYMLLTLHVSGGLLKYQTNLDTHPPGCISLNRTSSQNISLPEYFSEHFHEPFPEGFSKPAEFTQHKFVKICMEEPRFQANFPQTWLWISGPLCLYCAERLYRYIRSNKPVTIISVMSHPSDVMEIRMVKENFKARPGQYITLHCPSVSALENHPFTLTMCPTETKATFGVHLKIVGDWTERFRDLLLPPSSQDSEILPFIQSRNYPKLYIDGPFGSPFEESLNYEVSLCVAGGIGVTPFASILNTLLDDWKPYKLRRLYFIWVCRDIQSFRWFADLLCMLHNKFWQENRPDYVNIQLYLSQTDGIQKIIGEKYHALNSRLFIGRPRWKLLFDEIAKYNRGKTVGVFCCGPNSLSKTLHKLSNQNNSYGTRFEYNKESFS

As to `CC(CCC(=O)OC[C@H]1O[C@H](C#Cc2ccccc2)C=C[C@@H]1Oc1ccc(C)cc1)=NOC(C)CN1CCCc2nc(C)c(C)cc21` (stereo not given in full), the composite z-score in experiment [1] is 0.0127; in [6], 0.727; in [7], -0.0259; with Torsin-1A (Homo sapiens) [8] it was 0.313; with Torsin-1A (Homo sapiens) [9], -0.0361; in experiment [10] it was 0.298. The molecule also gave a composite z-score in experiment [12] of 0.106. The z-score in experiment [2] was -0.386 (inactive); in [3], 0.0692 (inactive); in experiment [4] it was 0.336 (inactive); in experiment [5], 0.51 (inactive); in experiment [11], -0.651 (inactive); in experiment [13] it was 5.4 (inactive). The z-score was 0.859 (inactive) in [14]; 0.785 (inactive) in [15]; 0.735 (inactive) in experiment [16]; -0.624 in experiment [17]; -0.866 (inactive) in [18]; -0.435 (inactive) in experiment [19]. In addition, the z-score in experiment [20] is -0.297.

Take `C#CCCCON=C1C[C@@H](O)[C@@H](O)[C@@H]2[C@@H]3C(=O)N(CC)C(=O)[C@@H]3CC[C@H]12`: the composite z-score in experiment [1] is 0.401; in experiment [6] it was 0.0761; in [7], -0.0986; in the experiment with Torsin-1A (Homo sapiens) [8], 0.259; with Torsin-1A (Homo sapiens) [9], 0.937; in experiment [10], 0.275. In addition, in experiment [12], the composite z-score is -0.0035. Besides, the z-score is 0.0934 (inactive) in experiment [2]; 0.203 (inactive) in experiment [3]; 0.252 (inactive) in experiment [4]; 0.0606 (inactive) in experiment [5]; 0.135 (inactive) in experiment [11]; 0.129 (inactive) in experiment [13]. The z-score in experiment [14] is 0.238 (inactive); in experiment [15], -0.0312 (inactive); in experiment [16] it was 0.0581 (inactive); in [17] it was -0.403; in experiment [18], -0.88 (inactive); in experiment [19], -0.231 (inactive). Also, the z-score in [20] was 0.15.

As to `CCN1C(=O)[C@H]2[C@H]3[C@H](O)[C@H](O)CC(=NOCC=C(C)CCC=C(C)C)[C@@H]3CC[C@H]2C1=O`, the composite z-score in experiment [1] was 0.288; in [6], -0.43; in experiment [7] it was -0.204; in the experiment with Torsin-1A (Homo sapiens) [8], 2.38; with Torsin-1A (Homo sapiens) [9], 0.981; in experiment [10] it was 2.07. The same molecule came in with a composite z-score in experiment [12] of -0.22. Moreover, the z-score is -2.44 (inactive) in [2]; 0.17 (inactive) in [3]; -0.115 (inactive) in [4]; -0.157 (inactive) in experiment [5]; -1.27 (inactive) in experiment [11]; 1.17 (inactive) in experiment [13]. The z-score was 0.579 (inactive) in [14]; 0.0742 (inactive) in [15]; 0.134 (inactive) in [16]; -0.23 in [17]; 1.56 (inactive) in experiment [18]; 0.207 (inactive) in experiment [19]. In addition, the z-score in experiment [20] is -1.06.

In the case of `CC(C)(C)N1C(=O)[C@H]2[C@H]3[C@H](O)[C@H](O)CC(=NOC[C@@H](O)COCc4ccco4)[C@@H]3CC[C@H]2C1=O`, the composite z-score in [1] was 0.0983; in experiment [6] it was -0.276; in [7] it was -0.101; with Torsin-1A (Homo sapiens) [8] it was 0.334; in the experiment with Torsin-1A (Homo sapiens) [9], 0.275; in [10] it was -0.633. This molecule gave a composite z-score in [12] of 0.211. In addition, the z-score is 0.257 (inactive) in experiment [2]; -0.579 (inactive) in [3]; 1.06 (inactive) in experiment [4]; 0.279 (inactive) in [5]; 0.0978 (inactive) in experiment [11]; 0.693 (inactive) in [13]. The z-score in experiment [14] was -0.335 (inactive); in [15] it was -0.222 (inactive); in experiment [16], -0.261 (inactive); in experiment [17], -0.151; in experiment [18], 0.725 (inactive); in experiment [19] it was -1.96 (inactive). Further, in experiment [20], the z-score is -0.279.

Consider `COc1ccc(O[C@H]2C=C[C@@H](c3ccccc3)O[C@@H]2CON=C(C)CCN2CCCc3nc(C)c(C)cc32)cc1`, for which the composite z-score in experiment [1] is 0.0474; in experiment [6], 0.294; in [7], -0.0079; with Torsin-1A (Homo sapiens) [8], 0.476; with Torsin-1A (Homo sapiens) [9], 0.46; in experiment [10], 0.661. Further, the composite z-score in experiment [12] came to 0.0341. Besides, the z-score was -0.381 (inactive) in experiment [2]; -0.291 (inactive) in experiment [3]; 2.46 (inactive) in experiment [4]; 0.544 (inactive) in experiment [5]; 0.379 (inactive) in [11]; 4.35 (inactive) in experiment [13]. In addition, the z-score in experiment [14] was 0.711 (inactive); in experiment [15], 0.938 (inactive); in experiment [16] it was 0.588 (inactive); in experiment [17], -0.121; in [18] it was -1.81 (inactive); in experiment [19], -0.049 (inactive). Also, in experiment [20], the z-score is -0.297.

(Values after PubChem BioAssay.)
